# Experimental data published in PubChem BioAssay AID1159580 (chemical genetic matrix, 2015).
# Several values for one entry are separate records, joined by “and”; a condition that tells them apart may be missing. Equal values may be shown once. About 2,000 (36%) of roughly 5,500 compounds were called active. Inconclusive results (about 18%) are left out. No stated cut-off is given here; in the data, active means normalized growth mostly below about 0.91 (no sharp cut-off); inconclusive means no clear call, values can overlap the other calls; inactive means mostly above about 0.92. This is one part of the list.
# Assay: chemical genetic growth profiling, strain panel (AID 1159580);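 further: tested at 20 µM; growth read once vehicle control cultures reached saturation at 30 °C; 1 = growth at the plate median or of vehicle wells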
# Settings: S. cerevisiae deletion strains, growth OD
compound,measurement,setting,value
CCOc1cccc(C(=O)c2ccc(O)c(O)c2O)c1,normalized growth,"locus YAL021C, strain ccr4, stronger effect = lower value",0.601 (active)
same,normalized growth,"locus YAL026C, strain drs2, stronger effect = lower value",0.813 (active)
same,normalized growth,"locus YAL030W, strain snc1, stronger effect = lower value",0.928 (active)
same,normalized growth,"locus YBL061C, strain skt5, stronger effect = lower value",0.888 (active)
same,normalized growth,"locus YBR009C, strain hhf1, stronger effect = lower value",0.879 (active)
same,normalized growth,"locus YBR021W, strain FUR4, stronger effect = lower value",0.898 (inactive)
same,normalized growth,"locus YBR023C, strain chs3, stronger effect = lower value",0.806 (active)
same,normalized growth,"locus YBR171W, strain sec66, stronger effect = lower value",0.918 (inactive)
same,normalized growth,"locus YBR229C, strain ROT2, stronger effect = lower value",0.938 (inactive)
same,normalized growth,"locus YBR231C, strain swc5, stronger effect = lower value",0.783 (active)
same,normalized growth,"locus YBR279W, strain paf1, stronger effect = lower value",0.933 (inactive)
same,normalized growth,"locus YCL011C, strain gbp2, stronger effect = lower value",0.941 (inactive)
same,normalized growth,"locus YCL016C, strain dcc1, stronger effect = lower value",0.963 (inactive)
same,normalized growth,"locus YCL029C, strain bik1, stronger effect = lower value",0.776 (active)
same,normalized growth,"locus YCL061C, strain MRC1, stronger effect = lower value",0.933 (inactive)
same,normalized growth,"locus YCL069W, strain vba3, stronger effect = lower value",0.975 (inactive)
same,normalized growth,"locus YCR088W, strain abp1, stronger effect = lower value",0.969 (inactive)
same,normalized growth,"locus YDL005C, strain med2, stronger effect = lower value",0.974 (inactive)
same,normalized growth,"locus YDL035C, strain GPR1, stronger effect = lower value",0.804 (active)
same,normalized growth,"locus YDL040C, strain nat1, stronger effect = lower value",0.963 (inactive)
same,normalized growth,"locus YDL074C, strain BRE1, stronger effect = lower value",0.67 (active)
same,normalized growth,"locus YDL101C, strain DUN1, stronger effect = lower value",0.752 (active)
same,normalized growth,"locus YDL185W, strain tfp1, stronger effect = lower value",0.586 (active)
same,normalized growth,"locus YDL192W, strain arf1, stronger effect = lower value",0.815 (active)
same,normalized growth,"locus YDR001C, strain nth1, stronger effect = lower value",0.955 (inactive)
same,normalized growth,"locus YDR069C, strain doa4, stronger effect = lower value",0.566 (active)
same,normalized growth,"locus YDR101C, strain arx1, stronger effect = lower value",0.889 (active)
same,normalized growth,"locus YDR137W, strain rgp1, stronger effect = lower value",0.643 (active)
same,normalized growth,"locus YDR159W, strain sac3, stronger effect = lower value",0.84 (active)
same,normalized growth,"locus YDR162C, strain NBP2, stronger effect = lower value",0.672 (active)
same,normalized growth,"locus YDR195W, strain ref2",0.99 (inactive)
same,normalized growth,"locus YDR297W, strain sur2, stronger effect = lower value",0.916 (active)
same,normalized growth,"locus YDR318W, strain mcm21, stronger effect = lower value",0.877 (active)
same,normalized growth,"locus YDR334W, strain swr1, stronger effect = lower value",0.886 (active)
same,normalized growth,"locus YDR335W, strain msn5, stronger effect = lower value",0.84 (active)
same,normalized growth,"locus YDR388W, stronger effect = lower value",0.923 (active)
same,normalized growth,"locus YDR392W, strain spt3, stronger effect = lower value",0.807 (inactive)
same,normalized growth,"locus YDR502C, strain sam2, stronger effect = lower value",0.791 (active)
same,normalized growth,"locus YEL003W, strain gim4, stronger effect = lower value",0.839 (active)
same,normalized growth,"locus YEL037C, strain rad23, stronger effect = lower value",0.925 (inactive)
same,normalized growth,"locus YEL061C, strain CIN8 (second series), stronger effect = lower value",0.955 (inactive)
same,normalized growth,"locus YER015W, strain faa2, stronger effect = lower value",0.89 (active)
same,normalized growth,"locus YER016W, strain bim1, stronger effect = lower value",0.953 (inactive)
same,normalized growth,"locus YER110C, stronger effect = lower value",0.979 (inactive)
same,normalized growth,"locus YER111C, strain swi4, stronger effect = lower value",0.815 (active)
same,normalized growth,"locus YER155C, strain BEM2 (second series), stronger effect = lower value",0.847 (active)
same,normalized growth,"locus YER155C, strain BEM2, stronger effect = lower value",0.858 (active)
same,normalized growth,"locus YER167W, strain BCK2, stronger effect = lower value",0.909 (inactive)
same,normalized growth,"locus YFR010W, strain ubp6, stronger effect = lower value",0.84 (active)
same,normalized growth,"locus YGL078C, strain dbp3, stronger effect = lower value",0.956 (inactive)
same,normalized growth,"locus YGL086W, strain mad1, stronger effect = lower value",0.782 (active)
same,normalized growth,"locus YGL167C, strain pmr1, stronger effect = lower value",0.935 (inactive)
same,normalized growth,"locus YGL173C, strain kem1, stronger effect = lower value",0.766 (active)
same,normalized growth,"locus YGL227W, strain vid30, stronger effect = lower value",0.984 (inactive)
same,normalized growth,"locus YGL240W, strain doc1, stronger effect = lower value",0.978 (inactive)
same,normalized growth,"locus YGL248W, strain PDE1, stronger effect = lower value",0.792 (active)
same,normalized growth,"locus YGL253W, strain hxk2, stronger effect = lower value",0.901 (active)
same,normalized growth,"locus YGR135W, strain pre9, stronger effect = lower value",0.777 (active)
same,normalized growth,"locus YGR252W, strain gcn5, stronger effect = lower value",0.77 (inactive)
same,normalized growth,"locus YHR013C, strain ard1, stronger effect = lower value",0.81 (active)
same,normalized growth,"locus YHR027C, strain rpn1, stronger effect = lower value",0.83 (active)
same,normalized growth,"locus YHR030C, strain SLT2, stronger effect = lower value",0.978 (inactive)
same,normalized growth,"locus YHR079C, strain IRE1 (second series), stronger effect = lower value",0.859 (active)
same,normalized growth,"locus YHR079C, strain IRE1, stronger effect = lower value",1.02 (inactive)
same,normalized growth,"locus YHR094C, strain hxt1, stronger effect = lower value",0.965 (inactive)
same,normalized growth,"locus YHR129C, strain ARP1, stronger effect = lower value",0.761 (active)
same,normalized growth,"locus YHR142W, strain chs7, stronger effect = lower value",0.776 (active)
same,normalized growth,"locus YHR200W, strain rpn10, stronger effect = lower value",0.859 (active)
same,normalized growth,"locus YIL066C, strain RNR3, stronger effect = lower value",0.8 (active)
same,normalized growth,"locus YIL073C, strain SPO22, stronger effect = lower value",0.654 (active)
same,normalized growth,"locus YIL125W, strain kgd1, stronger effect = lower value",0.951 (inactive)
same,normalized growth,"locus YIR030C, strain dcg1, stronger effect = lower value",0.958 (inactive)
same,normalized growth,"locus YJL092W, strain hpr5, stronger effect = lower value",0.97 (inactive)
same,normalized growth,"locus YJL095W, strain BCK1 (second series), stronger effect = lower value",0.867 (active)
same,normalized growth,"locus YJL095W, strain BCK1, stronger effect = lower value",0.603 (active) and 0.961 (inactive)
same,normalized growth,"locus YJL115W, strain asf1, stronger effect = lower value",0.971 (inactive)
same,normalized growth,"locus YJL129C, strain trk1, stronger effect = lower value",0.936 (inactive)
same,normalized growth,"locus YJL134W, strain LCB3, stronger effect = lower value",0.932 (inactive)
same,normalized growth,"locus YJL154C, strain vps35, stronger effect = lower value",0.959 (inactive)
same,normalized growth,"locus YJL164C, strain tpk1, stronger effect = lower value",0.811 (active)
same,normalized growth,"locus YJL166W, strain qcr8, stronger effect = lower value",0.872 (active)
same,normalized growth,"locus YJL168C, strain set2, stronger effect = lower value",0.964 (inactive)
same,normalized growth,"locus YJL187C, strain SWE1 (second series), stronger effect = lower value",0.42 (active)
same,normalized growth,"locus YJL187C, strain SWE1, stronger effect = lower value",0.895 (active)
same,normalized growth,"locus YJR066W, strain TOR1, stronger effect = lower value",0.981 (inactive)
